Calls of active or inactive are those of the source. Rule as the data show it, unless noted: active = inhibition above about 80%; inactive = the rest.
Assays:
[1] = LFS_MB_P medulloblastoma growth inhibition, cell-based, chromothripsis tumors, cisplatin or BGB combos (AID 1671449); settings: LFS_MB_P medulloblastoma cells;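 also: cells exposed for 96 hours; 0% = vehicle DMSO and 100% = killing by high DMSO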
[2] = HDN33 neuroblastoma growth inhibition, cell-based, chromothripsis tumors, cisplatin or BGB combos (AID 1671450); settings: HDN33 neuroblastoma cells, stronger effect = higher value;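 also: cells exposed to compound for four days; 0% = vehicle DMSO and 100% = cell killing by high DMSO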
[3] = ICB984 medulloblastoma cell growth inhibition, synergistic combos for chromothripsis tumors, cisplatin or BGB combos (AID 1671451; call rule not given here;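 also: cells exposed for 96 hours before readout; 0% = vehicle DMSO and 100% = killing by high DMSO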); settings: ICB984 medulloblastoma cells, drug combinations, stronger effect = higher value
[4] = LFS_MB_1R medulloblastoma cell growth inhibition, synergistic combos for chromothripsis tumors, cisplatin or BGB combos (AID 1671452); settings: LFS_MB_1R medulloblastoma cells, stronger effect = higher value;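 also: cells exposed for 96 hours before readout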
[5] = HTB85 osteosarcoma cell growth inhibition, synergistic combos for chromothripsis tumors, BGB or cisplatin IC20 combos (AID 1671453); settings: HTB85 osteosarcoma cells, drug combinations, stronger effect = higher value;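 also: cells exposed for 96 hours before readout; 0% = vehicle DMSO and 100% = high DMSO killing control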
[6] = CRL2098 osteosarcoma cell growth inhibition, synergistic combos for chromothripsis tumors, BGB or cisplatin IC20 combos (AID 1671454); settings: CRL2098 osteosarcoma cells, drug combinations, stronger effect = higher value;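 also: cells exposed for 96 h before readout; 0% = vehicle DMSO and 100% = killing by high DMSO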
[7] = HD-MB03 medulloblastoma cell growth inhibition, synergistic combos for chromothripsis tumors, BGB or cisplatin IC20 combos (AID 1671455; in the data active = inhibition above about 83%;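 also: 0% = vehicle DMSO and 100% = high DMSO as cytotoxic control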); settings: HD-MB03 medulloblastoma cells, stronger effect = higher value
[8] = UWB1.289 ovarian carcinoma cell growth inhibition, synergistic combos for chromothripsis tumors, BGB or cisplatin combos (AID 1671456); settings: UWB1.289 ovarian carcinoma cells, stronger effect = higher value;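 also: cells exposed to compound for four days; 0% = vehicle DMSO and 100% = killing by high DMSO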
[9] = LFS_MB_2R medulloblastoma cell growth inhibition, synergistic combos for chromothripsis tumors, cisplatin combos (AID 1671457); settings: LFS_MB_2R medulloblastoma cells, stronger effect = higher value;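 also: cells exposed to compound for four days before readout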
[10] = MDA-MB-436 breast carcinoma cell growth inhibition, synergistic combos for chromothripsis tumors, BGB or cisplatin combos (AID 1671458; call rule not given here;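 also: cells exposed for 96 hours; 0% = vehicle DMSO and 100% = killing by high DMSO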); settings: MDA-MB-436 breast carcinoma growth inhibition, drug combinations, stronger effect = higher value
[11] = UWB1.289_BRCA1 ovarian cancer growth, cell-based, BGB or cisplatin combinations (AID 1671459); settings: UWB1.289 BRCA1 ovarian carcinoma, drug combinations, stronger effect = higher value
[12] = human astrocyte viability loss, single and combined drugs, cytotoxicity control for chromothriptic childhood tumor combination screen, cell-based, BGB or cisplatin IC20 combos (AID 1671460); settings: Human astrocytes, drug combinations, stronger effect = higher value;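 also: cells exposed to compounds for 96 hours before viability readout; 0% = vehicle and 100% = killing control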
[13] = growth inhibition of BT084 medulloblastoma cells, cell-based, ICGC_MB145, cisplatin and BGB IC40 combos (AID 1671461); settings: drug combinations, stronger effect = higher value;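 also: cells exposed to drugs for 96 hours; 0% = vehicle DMSO and 100% = high DMSO full killing control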
[14] = growth inhibition of RCMB18 medulloblastoma cells, cell-based, cisplatin and BGB IC40 combos (AID 1671462); settings: stronger effect = higher value;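 also: cells exposed to compound for four days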
[15] = growth inhibition of CRL1545 osteosarcoma cells, cell-based, cisplatin and BGB IC20 combos (AID 1671464); settings: stronger effect = higher value;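 also: cells exposed to compound for 96 hours before readout; 0% = vehicle DMSO and 100% = high DMSO killing control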
[16] = at 0.5 µM, stronger effect = higher value
[17] = measured here: combination with BGB IC20, at 0.005 µM
[18] = measured here: combination with BGB IC40, at 0.005 µM
[19] = measured here: combination with BGB IC40, at 0.05 µM
[20] = measured here: combination with cisplatin, at 0.5 µM, stronger effect = higher value
[21] = measured here: combination with cisplatin, at 5 µM, stronger effect = higher value
[22] = measured here: with BGB IC20 combination, at 0.5 µM
[23] = measured here: with cisplatin IC20 combination, at 0.5 µM
[24] = measured here: 5 uM single agent, at 5 µM
[25] = measured here: combination with cisplatin, at 0.5 µM
[26] = measured here: combination with cisplatin, at 5 µM
[27] = measured here: with BGB IC20, at 0.5 µM
[28] = measured here: with BGB IC20, at 5 µM
[29] = measured here: with cisplatin IC20, at 0.5 µM
[30] = measured here: with cisplatin IC20, at 5 µM
[31] = measured here: combination with BGB at IC20, at 0.5 µM
[32] = measured here: combination with cisplatin at IC20, at 0.5 µM
[33] = measured here: combo with BGB at IC20, at 0.5 µM
[34] = measured here: combo with cisplatin at IC20, at 0.5 µM
[35] = measured here: inhibition with BGB combination, at 0.05 µM
[36] = measured here: inhibition with cisplatin combination, at 0.05 µM
[37] = measured here: BGB combination, at 0.5 µM
[38] = measured here: BGB combination, at 5 µM
[39] = measured here: cisplatin combination, at 0.5 µM
[40] = measured here: cisplatin combination, at 5 µM
[41] = BGB combination, concentration series, at 5 µM
[42] = cisplatin combination, concentration series, at 5 µM
[43] = measured here: combo with BGB IC20, at 0.5 µM
[44] = measured here: combo with cisplatin IC20, at 0.5 µM
[45] = cisplatin combination, at 0.5 µM
[46] = measured here: BGB IC40 combination 0.05 uM, at 0.05 µM
[47] = measured here: BGB IC40 combination, at 0.05 µM

With `O=c1[nH]c(=S)[nH]c2nc(-c3ccccc3)c(-c3ccccc3)nc12` the inhibition [1, 16] was -4.47% (inactive), the inhibition [1, 17] was -16.2% and the inhibition [1, 18] was -17.7%. It also gave an inhibition [1, 19] of -55%, an inhibition [1, 20] of -17.6% and an inhibition [1, 21] of -30.5%. The inhibition ([2]; BGB combo, at 5 µM) was -12.8%, the inhibition ([2]; at 0.5 µM) was -3.23% (inactive) and the inhibition ([2]; cisplatin combo, at 5 µM) was -3.41%. The inhibition [2, 22] was -5.44%, the inhibition [2, 23] was 12.5% and the inhibition ([2]; single agent, at 5 µM) was 8.28%. It also gave an inhibition ([3]; BGB IC20 combo, at 0.005 µM) of -5.97%, an inhibition ([3]; BGB IC40 combo, at 0.005 µM) of -18.7% and an inhibition ([3]; BGB IC40 combo, at 0.05 µM) of -15.7%. For the same compound, the inhibition ([3]; at 0.5 µM) was -20.3% (inactive), the inhibition ([3]; cisplatin combo, at 0.05 µM) was -19.8% and the inhibition ([3]; cisplatin combo, at 0.5 µM) was -15.9%. The inhibition ([3]; cisplatin combo, at 5 µM) was -36.6%, the inhibition [3, 24] was 8.29% and the inhibition ([4]; at 0.5 µM) was -12.5% (inactive). It also gave an inhibition [4, 19] of -14.1%, an inhibition [4, 25] of -36.2% and an inhibition [4, 26] of -28.2%. The inhibition ([5]; at 0.5 µM) was -2.11% (inactive), the inhibition [5, 27] was -2.07% and the inhibition [5, 28] was -2.27%. The inhibition [5, 29] was -3.18%, the inhibition [5, 30] was -32% and the inhibition ([5]; single agent, at 5 µM) was 0.689%. For the same compound, the inhibition ([6]; at 0.5 µM) was -39.5% (inactive), the inhibition [6, 31] was -21.3% and the inhibition [6, 32] was -56.3%. For the same compound, the inhibition ([7]; at 0.5 µM) was 1.96% (inactive), the inhibition [7, 33] was -7.2% and the inhibition [7, 34] was 15.9%. The inhibition ([8]; at 0.5 µM) was 8.37% (inactive), the inhibition [8, 35] was 69.6% and the inhibition [8, 36] was 18.6%. For the same compound, the inhibition ([9]; at 0.5 µM) was -9.62% (inactive), the inhibition [9, 25] was -6.67% and the inhibition [9, 26] was 4.64%. The inhibition ([10]; at 0.5 µM) was -2.86% (inactive), the inhibition [10, 37] was -6.6% and the inhibition [10, 38] was -11.7%. The inhibition [10, 39] was 0.551%, the inhibition [10, 40] was -30.7% and the inhibition [11, 41] was 8.97%. For the same compound, the inhibition ([11]; at 0.5 µM) was 3.94% (inactive), the inhibition [11, 42] was -14.9% and the inhibition ([12]; at 0.5 µM) was 4.94% (inactive). The inhibition [12, 43] was 4.6%, the inhibition [12, 44] was -1.31% and the inhibition ([13]; at 0.5 µM) was -2.6% (inactive). The inhibition [13, 45] was -10.5%, the inhibition ([13]; cisplatin combination, at 5 µM) was 0.186% and the inhibition [13, 46] was -24.1%. The inhibition ([13]; single agent, at 5 µM) was 0.55%, the inhibition ([14]; at 0.5 µM) was -2.13% (inactive) and the inhibition ([14]; cisplatin combo, at 5 µM) was -6.02%. It also gave an inhibition [14, 47] of -12.2%, an inhibition [14, 25] of 41.9% and an inhibition ([14]; single agent, at 5 µM) of -34.1%. For the same compound, the inhibition ([15]; at 0.5 µM) was -17.1% (inactive), the inhibition [15, 22] was -18.6% and the inhibition [15, 23] was -18.2%. The inhibition ([15]; single agent, at 0.05 µM) was -5.63% and the inhibition ([15]; single agent, at 5 µM) was -50.2%.

For `CC(C)c1ccc(-c2cc(=O)c3ccccc3o2)cc1`, the inhibition [1, 16] was -1.02% (inactive), the inhibition [1, 17] was -13.4% and the inhibition [1, 18] was -27.4%. The inhibition [1, 19] was 8.34%, the inhibition [1, 20] was 64.5% and the inhibition [1, 21] was 60.2%. The inhibition ([2]; BGB combo, at 5 µM) was 30.8%, the inhibition ([2]; at 0.5 µM) was -12.3% (inactive) and the inhibition ([2]; cisplatin combo, at 5 µM) was 30.4%. It also gave an inhibition [2, 22] of -6.46%, an inhibition [2, 23] of -22.2% and an inhibition ([2]; single agent, at 5 µM) of 42.1%. For the same compound, the inhibition ([3]; BGB IC20 combo, at 0.005 µM) was 5.4%, the inhibition ([3]; BGB IC40 combo, at 0.005 µM) was -31.5% and the inhibition ([3]; BGB IC40 combo, at 0.05 µM) was 14.8%. The inhibition ([3]; at 0.5 µM) was -18.8% (inactive), the inhibition ([3]; cisplatin combo, at 0.05 µM) was 11.4% and the inhibition ([3]; cisplatin combo, at 0.5 µM) was -24.5%. For the same compound, the inhibition ([3]; cisplatin combo, at 5 µM) was -45%, the inhibition [3, 24] was -10.3% and the inhibition ([4]; at 0.5 µM) was -36.4% (inactive). For the same compound, the inhibition [4, 19] was -28.3%, the inhibition [4, 25] was -81.6% and the inhibition [4, 26] was 18.3%. For the same compound, the inhibition ([5]; at 0.5 µM) was -40.2% (inactive), the inhibition [5, 27] was -39.8% and the inhibition [5, 28] was 1.8%. For the same compound, the inhibition [5, 29] was -59.9%, the inhibition [5, 30] was 17.5% and the inhibition ([5]; single agent, at 5 µM) was 16.9%. The inhibition ([6]; at 0.5 µM) was -58.5% (inactive), the inhibition [6, 31] was -35.3% and the inhibition [6, 32] was -37.3%. For the same compound, the inhibition ([7]; at 0.5 µM) was -10% (inactive), the inhibition [7, 33] was -14% and the inhibition [7, 34] was -4.48%. For the same compound, the inhibition ([8]; at 0.5 µM) was -15.3% (inactive), the inhibition [8, 35] was -31.9% and the inhibition [8, 36] was -16.9%. For the same compound, the inhibition ([9]; at 0.5 µM) was -14.3% (inactive), the inhibition [9, 25] was -16.1% and the inhibition [9, 26] was 41.6%. The inhibition ([10]; at 0.5 µM) was -11.1% (inactive), the inhibition [10, 37] was -14.1% and the inhibition [10, 38] was 27.2%. For the same compound, the inhibition [10, 39] was -11.6%, the inhibition [10, 40] was 22.8% and the inhibition [11, 41] was 43.9%. For the same compound, the inhibition ([11]; at 0.5 µM) was -16.7% (inactive), the inhibition [11, 42] was 32.9% and the inhibition ([12]; at 0.5 µM) was -3.03% (inactive). For the same compound, the inhibition [12, 43] was 2.13%, the inhibition [12, 44] was -6.48% and the inhibition ([13]; at 0.5 µM) was -10.1% (inactive). The inhibition [13, 45] was -5.92%, the inhibition ([13]; cisplatin combination, at 5 µM) was 41.9% and the inhibition [13, 46] was -23.7%. The inhibition ([13]; single agent, at 5 µM) was 42.7%, the inhibition ([14]; at 0.5 µM) was -14% (inactive) and the inhibition ([14]; cisplatin combo, at 5 µM) was 35.3%. It also gave an inhibition [14, 47] of -32.1%, an inhibition [14, 25] of -17.3% and an inhibition ([14]; single agent, at 5 µM) of 35%. The inhibition ([15]; at 0.5 µM) was -29.6% (inactive), the inhibition [15, 22] was -34% and the inhibition [15, 23] was -27.5%. For the same compound, the inhibition ([15]; single agent, at 0.05 µM) was -43.4% and the inhibition ([15]; single agent, at 5 µM) was 26.5%.

— PubChem BioAssay
